Bioassay records deposited in PubChem by National Center for Advancing Translational Sciences (NCATS).
This is a sample that favours compounds with a hit; in the whole collection about 7% have one here.
JMJD2A Tudor – JMJD2A Tudor domain (human) inhibition; AlphaScreen JMJD2A-Tudor / H3K4me3 peptide binding; Potency, µM (highest dose often 114 µM), for the others: top-dose activity change, negative = inhibition, hits mostly inhibitors; actives 4.4% (n = 390,000); O75164; AID 504339; note: potency is the fitted concentration of half-maximal effect; % is set by controls: 0 for no effect and ±100 for the full control effect; nearly all actives have a fitted effect of over 50% in size
KAT2A inh – inhibitors of human GCN5L2 histone acetyltransferase; Q92830; GCN5L2 HAT assay, ThioGlo1 CoA-SH fluorescence; Potency, µM (series often up to 58.9 µM), without a hit: top-dose activity change, negative = inhibition, actives largely listed as inhibitors; actives 0.21% (n = 390,000); AID 504327; note: potency is the fitted concentration of half-maximal effect; % is set by controls: 0 for no effect and ±100 for the full control effect
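GCN5L2 (20 nM) in 50mM HEPES pH 7.5, 0.1mM EDTA, 0.01% Tween-20 preincubated 15 min with compounds at room temperature. Reaction started with H3(1-25) 75uM, acetyl-CoA 70uM, ThioGlo1 50uM; CoA-thiol fluorescence (Ex340/Em540) read at 0 and 20 min.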
HP1b chromo inh – HP1-beta chromodomain-methylated histone interaction inhibition | P83916 | AlphaScreen HP1-beta / biotin-H3K9me3 peptide binding | Potency, µM (series often up to 114 µM), without a hit: at the top dose activity change, negative = inhibition, usual class: inhibitors | actives 0.56% (n = 390,000); note: potency is the fitted concentration of half-maximal effect; nearly all actives have a fitted effect of over 70% in size
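Compound inhibition of the preformed complex between 50 nM HP1-beta and 50 nM biotinylated H3K9me3 peptide was read by AlphaScreen. Buffer was PBS pH 7.4 with 0.01% Tween-20. Incubations ran 30 min at room temperature, with 10 ug/mL donor/acceptor beads.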
PLK1 PBD inh – PLK1 (human) polo-box domain binding inhibition. P53350. Plk1 PBD binding of FITC phosphopeptide, fluorescence polarization. Potency, µM, for the others: max response, negative = inhibition, actives largely listed as inhibitors. actives 2.8% (n = 360,000). AID 720504; note: potency is the fitted concentration of half-maximal effect; series mostly up to about 57 µM; % is set by controls: 0 for no effect and ±100 for the full control effect; nearly all actives have a fitted effect of over 65% in size
PI5P4K alpha inh – inhibitors of human PI5P4K alpha; P48426; PI5P4Kalpha enzyme, ADP-Glo luminescence, 60 min; stronger effect = lower value; max response, %; actives 1.2% (n = 330,000); AID 652105; active = max response of -50% or lower; inconclusive = between -30% and -50%; inactive = -30% or higher; note: value at the top dose of about 77 µM; % is set by controls: 0 for no effect and ±100 for the full control effect
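ADP-Glo luminescence end-point read after a 60 min room-temperature kinase reaction of PI5P4Kalpha plus substrate, initiated with ATP at 5 microM final. Buffer: 0.038 M HEPES pH 7.4, EGTA, 0.1% CHAPS, 5% DMSO.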
BAZ2B block – blocks human BAZ2B; Q9UIF8; AlphaScreen BAZ2B-H3K14Ac peptide displacement; Potency, µM (doses to about 114 µM), inactives show at the highest dose activity change, negative = inhibition, actives largely listed as inhibitors; actives 4.4% (n = 360,000); note: potency is the fitted concentration of half-maximal effect; % is set by controls: 0 for no effect and ±100 for the full control effect; nearly all actives have a fitted effect of over 60% in size
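Compounds, titrated to a top concentration of 110 uM, were incubated 30 min at room temperature with preformed BAZ2B/acetyl-K14 H3 peptide complex (50 nM each). Proximity signal was measured by AlphaScreen after 20 min with beads.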
The depositor's hits bear a star; ? = inconclusive; . = no result shown; [ ] = remark or other dose. Unless noted, calls come from the whole dose curve; as a rule, active = well fitted curve in the direction sought with a large enough effect; inconclusive = small, poorly fitted or top-dose-only effect, or another doubt; inactive = no such curve, though single readings can be large; an effect the other way counts as inactive or inconclusive.

SMILES	JMJD2A Tudor	KAT2A inh	HP1b chromo inh	PLK1 PBD inh	PI5P4K alpha inh	BAZ2B block
COC(=O)c1c(-c2ccccc2)csc1NC1=NS(=O)(=O)c2ccccc21	-13%	-13%	16%	1%	11	-2%
Cc1nc(SCc2ccccc2Cl)c(C#N)c(C)c1C	69%	-3%	104%	.	.	1%
CCc1nc2c(OCc3ccc(OC(F)F)cc3)cccn2c1N(C)C(=O)c1cccs1	.	.	.	2%	-3	.
CCN1CCN(C(=S)NCCc2ccccc2)CC1	3.2µM*	-5%	?	-7%	.	79µM*
COc1cc(/C=C2\SC(N3CCC(C)CC3)=NC2=O)ccc1O	-20%	-25%	2%	39%	-11	-13%
CCc1ccc(-c2nc(SCC(=O)c3c(N)n(C4CC4)c(=O)[nH]c3=O)n[nH]2)cc1	-20%	-1%	25%	-7%	-9	-4%
CSc1ncc(CN2CCN(C3CCN(C(C)C)CC3)C(CCO)C2)cn1 (stereo not drawn)	?	-24%	15%	-5%	2	-10%
CCCCC(=O)N(c1ccc(C(=O)O)cc1)c1nc(-c2ccc(Cl)cc2)c(CC)s1	-28%	-4%	-21%	27µM*	-4	-17%
C/C=C/c1ccc(OCCOc2cc(C=O)ccc2OC)c(OC)c1	11%	-6%	58%	-8%	0	2%
CCCn1nc([N+](=O)[O-])c(C(C#N)c2nc3ccccc3o2)c(Cl)c1=O (stereo not drawn)	56µM*	-15%	?	30µM*	?	20µM*
O=C(CCc1ccccn1)N1CCCC(N2CCN(c3ccc(F)cc3)CC2)C1 (stereo not drawn)	-10%	?	16%	-12%	-2	-15%
CCOc1ccccc1CNC(=O)c1cnc2sc(N3CCCCCC3)nn2c1=O	-17%	-23%	0%	.	.	-17%
CCOC(=O)C1=CCC(c2ccccc2C)N(S(=O)(=O)c2ccc(C)cc2)C1 (stereo not drawn)	.	.	.	-2%	10	.
CSc1nnc(N2C(=O)C(O)=C(C(=O)c3ccco3)C2c2ccccc2)s1 (stereo not drawn)	?	-3%	-1%[57 µM]	-11%	-25	?
CC1=C(C(=O)OC(C)C)C(c2cccs2)N2C(=O)C(C)SC2=N1 (stereo not drawn)	79µM*	3%	15%	-8%	-2	2%
CS(=O)(=O)N(Cc1nc(-c2ccc(F)cc2)no1)c1ccccc1Cl	12%	-15%	67%	-2%	18	14%
O=C(COC(=O)CC1CC2CCC1C2)Nc1ccccc1[N+](=O)[O-] (stereo not drawn)	50µM*	-7%	?	6%	7	.
CCN(c1ccccc1)S(=O)(=O)c1cccc(C(=O)N(C)CCOc2ccccc2)c1	-21%	-3%	18%	4%	0	3%
CCCCC(=O)Nc1ccc(C(=O)NNC(=O)CCc2ccccc2)cc1	-15%	23%	13%	-4%	.	-2%
Cn1c(=O)c(=O)n(C)c2cc(N3CCCC3)c(NS(=O)(=O)c3ccc(Cl)cc3)cc21	-33%	-14%	29%	-8%	0	-34%
O=c1c2ccccc2sn1-c1ccc(Cl)c(S(=O)(=O)N2CCOCC2)c1	14µM*	.	?	.	.	.
CCn1c(C2CCN(Cc3ccccc3)CC2)n[nH]c1=S	3.5µM*	0%	32%	-20%	-25	7%
CC(NC(=O)OCc1ccccc1)C(=O)Oc1cc2oc(=O)cc(-c3ccccc3)c2cc1Cl (stereo not drawn)	2%	0%	75%	-21%	-62*	-5%
C[n+]1cccc(CNC(=O)/C=N/O)c1	?	-12%	10%	0%	7	56µM*
COc1cccc(NC(=O)C(OC(=O)c2cnc(C)cn2)c2ccccc2)c1 (stereo not drawn)	-19%	-10%	4%	-9%	-13	7%
SMILES	JMJD2A Tudor	KAT2A inh	HP1b chromo inh	PLK1 PBD inh	PI5P4K alpha inh	BAZ2B block
COC(=O)c1c(C)sc(-c2c(-c3ccc4c(c3)OCCO4)[nH]c3[nH]c(=O)[nH]c(=O)c23)c1O	50µM*	-23%	?	.	.	35µM*
COc1ccc(C(=O)NC(c2ccccc2Cl)c2cc(Cl)c3cccnc3c2O)cc1 (stereo not drawn)	?	-4%	27%	.	.	9%
O=C1NN(c2ccccc2)C(=O)/C1=C\c1ccc(-c2cc([N+](=O)[O-])ccc2O)o1	50µM*	-16%	45µM*	?	-69*	32µM*
NC(=S)N/N=C/c1ccc2ccccc2c1	-21%	-2%	15%	-14%	-2	-7%
CCC[C@@H](CN1CCC[C@H]1CN1C(N)=NC[C@@H]1Cc1ccccc1)N1C[C@@H]([C@H](C)CC)N(CCCC2CCCC2)C1=N	?	-4%	-14%	-14%	-87*	.
CCOc1cc2nc(-c3ccc(OC)c(OC)c3)nc(N3CCOCC3)c2cc1OC	-26%	4%	8%	-3%	4	56µM*
CC1(C)OC2C(CO)OC(n3cnc4c(=S)nc(N)[nH]c43)C2O1 (stereo not drawn)	.	.	.	?	-23	.
CC(=O)NC(CCCNC(=S)NC1CCCCC1)C(=O)O (stereo not drawn)	2%	1%	39%	-24%	1	-39%
COc1ccc(C(=O)COC(=O)C2COc3ccccc3O2)cc1F (stereo not drawn)	2%	-5%	42%	-18%	-2	.
CCOC(=O)C1CCCCN1Cc1ccc(F)cc1 (stereo not drawn)	4.5µM*	-13%	?	-1%	.	50µM*
O=[N+]([O-])c1cccc(/C=N/Nc2ccccn2)c1	-17%	-4%	21%	-7%	-2	-16%
CCOC(=O)c1c[nH]c2c(C)ccc(Cl)c2c1=O	28µM*	-14%	6%	19µM*	-24	-18%
C(=N\N1CCN(C2c3ccccc3-c3ccccc32)CC1)/c1cccnc1	56µM*	-10%	?	-2%	1	40µM*
O=C(Nc1cc(C(F)(F)F)ccc1N1CCOCC1)c1c(F)c(F)c(F)c(F)c1F	-19%[11.4 µM]	1%	-6%	30µM*	2	7%
CCSC1=N/C(=C\c2ccc(-c3ccccc3[N+](=O)[O-])o2)C(=O)S1	?	-22%	10µM*	-18%	1	7.9µM*
CC1(c2nnnn2-c2ccc3c(c2)OCCO3)CCC(=O)N1Cc1cccc(C(F)(F)F)c1 (stereo not drawn)	.	.	.	-7%	0	.
OCC1(Cc2ccccc2)CCCN(Cc2ccc(-c3ccco3)cc2)C1 (stereo not drawn)	?	-18%	-23%	-15%	-3	45µM*
COc1cc(/C=C2\C(=O)NN(c3ccccc3)C2=O)cc([N+](=O)[O-])c1O	89µM*	-14%	?	?	-70*	56µM*
Cc1cc(=O)[nH]c(N/N=C/c2ccc(Cl)c([N+](=O)[O-])c2)n1	-17%	-7%	48%	-5%	2	-8%
O=C(N/N=C/c1cn(Cc2cccc(F)c2)c2ccccc12)c1cc(O)cc(O)c1	7.1µM*	-25%	11µM*	19µM*	-104*	6.3µM*
